# A selection: hits, their analogues and other compounds. The true share with any hit is near 19%.
# ASM inhibitor: blocks human secretory acid sphingomyelinase; Potency, µM (series often up to 57.5 µM), without a hit: at the highest dose activity change, negative = inhibition, hits mostly inhibitors; P17405; placental ASM, HMU-PC fluorogenic substrate, 60 min; actives 0.006% (n = 340,000); also: potency is read from the fitted curve at half-maximal effect
# Target sequence (P17405 47-631 limits assumed): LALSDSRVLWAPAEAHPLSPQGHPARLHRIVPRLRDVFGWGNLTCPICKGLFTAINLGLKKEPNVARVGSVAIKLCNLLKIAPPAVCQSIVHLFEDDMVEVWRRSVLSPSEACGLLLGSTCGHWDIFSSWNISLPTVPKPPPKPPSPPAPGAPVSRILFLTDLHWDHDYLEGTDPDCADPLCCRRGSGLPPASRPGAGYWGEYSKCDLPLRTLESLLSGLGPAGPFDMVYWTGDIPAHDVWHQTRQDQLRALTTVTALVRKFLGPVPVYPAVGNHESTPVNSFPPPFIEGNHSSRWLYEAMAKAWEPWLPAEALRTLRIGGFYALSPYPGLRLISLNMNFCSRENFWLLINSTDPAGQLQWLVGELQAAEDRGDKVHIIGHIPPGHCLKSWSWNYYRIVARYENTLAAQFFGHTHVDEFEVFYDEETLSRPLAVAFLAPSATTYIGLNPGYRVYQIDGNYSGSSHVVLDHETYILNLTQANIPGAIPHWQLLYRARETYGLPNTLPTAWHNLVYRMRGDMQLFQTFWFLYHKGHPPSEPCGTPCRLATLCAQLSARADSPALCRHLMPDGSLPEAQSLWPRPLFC
#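 Human placenta-derived ASM enzyme was preincubated with compound for 10 minutes at room temperature, then given fluorogenic substrate HMU-PC0 (9 uM final) for 60 minutes at 37 °C; a pH 10 stop preceded fluorescence reading at Ex 386/Em 447 nm.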
# IL1B secr inh: inflammasome signaling inhibition, IL-1 beta readout | activity change, % at 57.5 µM | THP-1 LPS/ATP IL-1B secretion, AlphaLISA, 16 h; stronger effect = lower value | actives 4.7% (n = 360,000) | AID 743279; in the data active = activity change below about -50%; inconclusive = mostly about -30% to -49%; also: % is scaled to controls: 0 for no effect and ±100 for the full control effect
#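 Secreted IL-1B measured by AlphaLISA bead assay after 16 h compound exposure of THP-1 cells; compounds (final up to 57.5 uM) added 1 h before LPS (250 ng/mL) and ATP (1.25 mM) stimulation; lower signal means less secretion.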
# HepG2 viability: kills HepG2 cells in TGF-b inhibitor counter-screen | HepG2 CAGA-GFP viability, ATP luminescence, 18 h | Potency, µM (series often up to 46.1 µM), for the others: at the top dose activity change, negative = cytotoxicity, most hits filed as cytotoxic | actives 0.76% (n = 410,000); also: potency is read from the fitted curve at half-maximal effect
#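 HepG2 CAGA-GFP cells (1000/well, DMEM with 1% FBS) received compound, then TGF-beta at 500 pg/mL final, and were incubated 18 hours at 37 degrees C. Viability was read by CellTiter-Glo luminescence. Media-only wells were set as complete cell-killing and DMSO as no toxicity.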
# DT40 TDP1 no CPT: qHTS for Inhibitors of human tyrosyl-DNA phosphodiesterase 1 (TDP1): qHTS in cells in absence of CPT. AID 686978, 2013. Potency, µM (top dose mostly 46.2 µM), without a hit: at the top dose activity change, negative = growth inhibition, most hits filed as inhibitors. actives 15% (n = 420,000). DT40 Tdp1-/- hTDP1 cells, no CPT, ATP luminescence, 48 h; also: potency is read from the fitted curve at half-maximal effect; % is scaled to controls: 0 for no effect and ±100 for the full control effect; nearly all actives have a fitted effect of over 55% in size
#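 Camptothecin absent (DMSO only). Human TDP1-complemented DT40 knockout cells, 400 cells/well, 37 °C for minimum 48 hr; ATP measured via CellTiter-Glo, 30 min dark incubation, luminescence.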
# TGFb inhibitor: inhibitors of TGF-b signaling | HepG2 CAGA-GFP TGF-b/SMAD3 reporter, GFP fluorescence, 18 h; TGF-beta stimulated, 500 pg/mL final | Potency, µM (top dose mostly 46.1 µM), inactives show top-dose activity, negative = inhibition, actives largely listed as inhibitors | actives 1.2% (n = 410,000); also: potency is read from the fitted curve at half-maximal effect; % is scaled to controls: 0 for no effect and ±100 for the full control effect; nearly all actives have a fitted effect of over 65% in size
#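 Smad-responsive CAGA-GFP expression was quantified in HEPG2 cells exposed to compounds and 500 pg/mL final TGF-beta for 18 h at 37 degrees C; unstimulated wells defined full inhibition.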
# TDP1 cell CPT: DT40-hTDP1 cell growth loss with CPT. chicken DT40 Tdp1-/-;hTDP1 cells + 20 nM CPT, ATP luminescence, 48 h. Potency, µM (titrated, usually from 46.2 µM), inactives show at the highest dose activity change, negative = growth inhibition, usual class: inhibitors. actives 12% (n = 420,000); also: potency is read from the fitted curve at half-maximal effect; % is scaled to controls: 0 for no effect and ±100 for the full control effect; nearly all actives have a fitted effect of over 55% in size
#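 Chicken DT40 Tdp1-/- cells complemented with human TDP1, 400 cells/well, exposed to compounds plus 20 nM camptothecin for at least 48 h at 37 C; viability read as ATP content by CellTiter-Glo luminescence.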
# Active calls of the source: *; ? = inconclusive; / = not tested or not shown; [ ] = dose if it differs, or a comment. Unless noted, calls follow the shape of the dose curve; as a rule, active = well fitted curve in the direction sought with a large enough effect; inconclusive = small, poorly fitted or top-dose-only effect, or another doubt; inactive = no such curve, though single readings can be large; an effect the other way counts as inactive or inconclusive.
SMILES,ASM inhibitor,IL1B secr inh,HepG2 viability,DT40 TDP1 no CPT,TGFb inhibitor,TDP1 cell CPT
NS(=O)(=O)c1ccc(CCNC(=O)c2ccc(OCC3CCCO3)cc2)cc1 (configuration not stated),-2.3%,17.6,-6.4%,-7.3%,-16.1%,-0.1%
CCc1ccccc1-n1ncc(C(=O)Nc2ccc(OC)cc2)c1C,-1.5%,-65.1*,-1.7%,?,-2.5%,-6.8%
O=C(NCc1cccc(F)c1)c1ccc(NC(=O)c2nsc3ccccc23)cc1,/,/,-48.6%,?,29.7%,?
COc1ccc(CCNC(=O)c2ccc3c(Cl)c4c(nc3c2)CCCC4)cc1OC,/,/,-32.5%,4.11µM*,?,14.6µM*
COCCN1CCN(C(=O)c2cnn(-c3nccc(-c4ccccc4F)n3)c2-c2ccco2)CC1,/,/,/,-14.8%,/,10.5%[9.04 µM]
CC(C)CNC(=O)c1ccc(-c2ccc(F)c(F)c2)c2ccoc12,/,-66.4*,-23.9%,18.4µM*,-8.2%,?
Cc1cc(NC(=O)Nc2nnc(N(C)C3CCCCC3)s2)ccc1Br,/,/,-2.3%,?,20.2%,?
O=C(CCCCCBr)N1CCC(CC2CC(c3cccc(Br)c3)=NO2)(C(=O)NCC2CCCCC2)CC1 (configuration not stated),-7.3%,?,-22.7%,20.6µM*,?,?
COc1ccc(-c2cc(=O)oc3cc(OCC(=O)NCCCn4ccnc4)ccc23)cc1,-3.1%,-4.8,-7.0%,?,3.2%,20.6µM*
Nc1cc(=O)n(Cc2ccco2)c(=S)[nH]1,/,-5.0,-9.8%,-9.5%,3.2%,10.2%
CC1(C)CC(=O)C2=C(C1)OC(N)=C(C#N)C2c1ccccc1[N+](=O)[O-] (configuration not stated),43.6%,5.3,-2.1%,?,-11.6%,20.6µM*
O=C(CN1C(=O)NC2(CCCCCCC2)C1=O)NCc1ccccc1,6.4%,1.2,8.3%,2.0%,5.3%,-11.9%
Cc1c(C(=O)NC2CCC(C)CC2)oc2ccccc12 (configuration not stated),-0.7%,-3.3,-16.5%,-10.5%,-10.7%,-9.4%
CCN(CC)CCCC(C)NC(=O)c1c(NC(=O)c2ccccc2)sc2c1CCCC2 (configuration not stated),6.1%,/,-38.5%,?,?,18.4µM*
O=C(CCc1nc(-c2ccccc2F)no1)NC1CCCCCC1,0.5%,20.3,-8.8%,29.1µM*,-21.9%,?
C1=C[C@@H]2CCN(Cc3ccccc3)Cc3cccc(c32)C1,10.9%,19.4,-26.3%,?,-17.4%,-37.6%
Cc1ccc2c(Br)cc(Br)c(O)c2n1,/,/,/,8.41µM*,/,7.5µM*
CCOC(=O)c1c(C)[nH]c(C(=O)CSc2ccc(Cl)cc2)c1C,-2.4%,8.9,-1.6%,?,1.9%,-19.3%
O=C(CC1N=C2c3ccccc3N=C(SCc3ccccc3F)N2C1=O)NCc1ccc2c(c1)OCO2 (configuration not stated),/,/,-11.6%,?,-20.5%,18.4µM*
COc1cc(/C=C2\CCC(C3CCCC3)C2=O)cc(OC)c1OC (configuration not stated),-8.9%,19.0,-16.4%,16.4µM*,-0.6%,?
CNc1cc[n+](C)c2ccccc12,/,/,-3.2%,-20.0%,0.7%,-2.3%
O=C(Cc1cccs1)Nc1nnc(SCc2ccc(C(F)(F)F)cc2)s1,2.1%,21.0,-50.0%,?,?,14.6µM*
Cc1cccc(NS(=O)(=O)c2cccc(C(=O)N3CCN(C/C=C/c4ccccc4)CC3)c2)c1,0.1%,-54.3*,-23.0%,?,?,?
COc1ccc(CCNC(=O)c2ccc3c(SCC(=O)O)c4c(nc3c2)CCCC4)cc1OC,5.4%,-2.2,-59.6%,11.6%,-11.2%,0.4%
O=c1[nH][nH]c(-c2ccccc2O)c1C(C[N+](=O)[O-])c1ccccc1 (configuration not stated),-3.2%,1.9,-9.1%,5.17µM*,-4.1%,4.61µM*
SMILES,ASM inhibitor,IL1B secr inh,HepG2 viability,DT40 TDP1 no CPT,TGFb inhibitor,TDP1 cell CPT
CCN(CC)C(=O)Cn1cc(C(=O)C(=O)N(CC)C2CCCCC2)c2ccccc21,-0.1%,-0.1,10.2%,?,-2.0%,?
O=C(Nc1ccc(F)c(Cl)c1)Nc1csc2ccccc12,-12.0%,-69.6*,12.6µM*,3.66µM*,?,5.17µM*
O=C(NCc1ccc(C(F)(F)F)cc1)c1ccc(-c2ccc(F)c(F)c2)c2ccoc12,/,?,-27.1%,?,-2.6%,?
O=C(Nc1nc(-c2ccccc2)cs1)c1ccco1,0.3%,-59.2*,-22.7%,?,-24.0%,?
COc1cc2c(cc1OC)C(COc1cc(C)cc(C)c1)N(C(=O)C(C)(C)C)CC2 (configuration not stated),/,/,-28.3%,25.9µM*,?,?
CN(C)c1ccc(NC(=O)Cn2nnc3sc4c(c3c2=O)CCC(C(C)(C)C)C4)cc1 (configuration not stated),/,/,0.1%,?,-4.3%,?
CCOc1cc(/C=N/NC(N)=O)cc(Br)c1OCc1ccccc1,-23.0%,8.1,-21.5%,?,2.4%,?
CN(Cc1ccccc1)c1ccc2cc(S(=O)(=O)N3CCCCC3)ccc2n1,/,/,-13.8%,9.2µM*,-9.4%,10.3µM*
CCn1c(SCC(=O)c2ccccc2)nc2ccccc2c1=O,-4.0%,31.2,10.9%,-11.0%,7.2%,1.4%
Cc1ncsc1CCOC(=O)C12CC3CC(CC(C3)C1)C2,-2.7%,8.1,-28.6%,-26.7%,-2.5%,-24.4%
O=C(NCCCN1CCOCC1)c1ccc2c(c1)N(Cc1c(F)cccc1Cl)C(=O)c1ccccc1S2,-1.6%,-52.3*,-34.2%,?,?,?
CCOc1ccc(S(=O)(=O)NCc2nc3cccnc3n2Cc2ccccc2OC)cc1,/,/,-28.3%,?,?,?
O=C1C(=Cc2ccncc2)CCCc2ccccc21,/,?,-16.8%,20.6µM*,-25.1%,23.1µM*
CCOC(=O)N1CCN(c2nc3ccc(C(=O)c4ccccc4)cc3n3cnnc23)CC1,?,-10.8,-0.9%,?,-3.1%,?
CN(C)c1ccc(CNC(=O)CCCN2C(=O)c3cccnc3Oc3ccc(Cl)cc32)cc1,/,/,2.4%,?,-20.8%,18.4µM*
COc1ccc(NC(=O)C(Cc2ccccc2)NS(=O)(=O)c2ccc3c(c2)CCC(=O)N3)c(OC)c1 (configuration not stated),/,/,-5.1%,?,-34.9%,-4.3%

# Screening data (PubChem)
